# The list is not random: actives were taken first. Their share in the collection is about 11%.
# FLuc inh = blocks purified firefly luciferase enzyme activity; P08659; purified P. pyralis luciferase, luminescence, biochemical; Potency, µM (doses to about 115 µM), hits mostly inhibitors; 2.5% of 76,000 active; AID 1347043; note: nearly all actives have a fitted effect of over 65% in size
#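 Purified P. pyralis luciferase (10nM final) in 50mM Tris acetate pH 7.5, 10mM Mg acetate, 0.01% Tween-20, 0.05% BSA with 10uM D-luciferin and 10uM ATP. Compounds titrated qHTS. Luminescence imaged on CCD.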
# HEK293 tox = cytotoxic compounds in HEK 293 cells; HEK 293 viability, ATP luminescence (CellTiter-Glo), 48-72 h; 6.6% of 94,000 active; Potency, µM (doses to about 115 µM), actives largely listed as inhibitors; note: nearly all actives have a fitted effect of over 60% in size
#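 ATP-coupled CellTiter-Glo luminescence served as viability read-out, recorded 10 min after reagent addition at room temperature. HEK 293 cells, 250 cells/well, had been incubated with pintool-transferred compound for 48 or 72 hr at 37 degree Celsius.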
# hNpr1 antagonist = blocks ANP-stimulated signaling of human Npr1 receptor. Potency, µM (series often up to 46.3 µM), usual class: inhibitors. AID 1347048. 1.6% of 76,000 active. HEK293 hNpr1 GloSensor cGMP, ANP-stimulated luminescence; calls by dose curve; note: nearly all actives have a fitted effect of over 60% in size
# Target sequence (P16066 whole entry, looked up): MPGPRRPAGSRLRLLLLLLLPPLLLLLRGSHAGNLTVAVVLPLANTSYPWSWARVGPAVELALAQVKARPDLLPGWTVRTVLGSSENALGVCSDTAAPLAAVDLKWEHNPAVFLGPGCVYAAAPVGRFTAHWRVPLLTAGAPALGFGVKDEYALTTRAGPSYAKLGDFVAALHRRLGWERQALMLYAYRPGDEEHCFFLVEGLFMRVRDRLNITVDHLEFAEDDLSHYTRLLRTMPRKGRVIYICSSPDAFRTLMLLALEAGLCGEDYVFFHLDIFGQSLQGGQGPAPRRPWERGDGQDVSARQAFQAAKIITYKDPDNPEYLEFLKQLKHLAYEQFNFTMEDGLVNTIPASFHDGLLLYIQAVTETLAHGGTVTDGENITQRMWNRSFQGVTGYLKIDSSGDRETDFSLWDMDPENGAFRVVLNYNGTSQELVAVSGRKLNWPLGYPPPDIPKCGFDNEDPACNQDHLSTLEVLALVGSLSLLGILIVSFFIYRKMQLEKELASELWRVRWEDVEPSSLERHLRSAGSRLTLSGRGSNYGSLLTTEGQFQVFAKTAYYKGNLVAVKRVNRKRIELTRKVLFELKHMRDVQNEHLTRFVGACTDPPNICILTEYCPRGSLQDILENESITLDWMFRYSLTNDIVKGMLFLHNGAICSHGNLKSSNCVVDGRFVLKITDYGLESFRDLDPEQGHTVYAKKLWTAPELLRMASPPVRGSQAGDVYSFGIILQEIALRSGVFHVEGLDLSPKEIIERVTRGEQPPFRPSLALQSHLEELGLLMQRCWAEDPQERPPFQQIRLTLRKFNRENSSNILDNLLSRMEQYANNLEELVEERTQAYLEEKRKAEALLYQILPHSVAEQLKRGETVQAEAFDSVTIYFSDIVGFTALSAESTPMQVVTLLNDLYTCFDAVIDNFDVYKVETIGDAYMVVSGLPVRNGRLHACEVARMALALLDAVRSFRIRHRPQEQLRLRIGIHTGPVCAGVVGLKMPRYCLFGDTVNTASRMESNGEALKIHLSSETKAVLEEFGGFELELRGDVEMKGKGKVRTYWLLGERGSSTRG
#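 HEK293 cells stably expressing human Npr1 and cGMP GloSensor pGS-40F, loaded 2 h with 2% GloSensor reagent, given compound 30 min at room temperature. Luminescence read before and 20 min after 0.1 nM hNppA.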
# 3T3 cytotox = NIH 3T3 cell cytotoxicity | 4.3% of 94,000 active | AID 1345082 | Potency, µM (titrated, usually from 96.7 µM), actives largely listed as inhibitors | NIH 3T3 viability, CellTiter-Glo ATP luminescence, 48-72 h; note: nearly all actives have a fitted effect of over 55% in size
#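 Viability of NIH 3T3 cells after 48 or 72 hr compound treatment at 37 °C was assessed by CellTiter-Glo, with luminescence imaged following a 10 min room-temperature step.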
# Hits are given with their value; 0 = inactive; ? = inconclusive; - = not tested or not shown; ! = a repeat was not active. Unless noted, calls come from the whole dose curve; as a rule, active = well fitted curve in the direction sought with a large enough effect; inconclusive = small, poorly fitted or top-dose-only effect, or another doubt; inactive = no such curve, though single readings can be large; an effect the other way counts as inactive or inconclusive.
SMILES,FLuc inh,HEK293 tox,hNpr1 antagonist,3T3 cytotox
CC1=C[C@@H](CN2CCN(CCO)CC2)[C@H](C(C)C)C[C@H]1Cc1nnc(-c2ccc(N(C)C)cc2)o1,0,14.1µM,0,20µM
Cc1ccccc1CN1Cc2nc(-c3ccccc3)ccc2OCC1=O,0,89µM,0,?
COc1ccccc1CN1Cc2cc(NC(=O)c3ccc([N+](=O)[O-])cc3)ccc2OC(C)C1=O (configuration not stated),0,?,0,?
O=C(NCc1ccccn1)c1ccc2nnc(-c3ccc(OC(F)(F)F)cc3)n2c1,-,0,-,0
O=C(NC1CC1)c1ccc2nnc(-c3cccc(C(F)(F)F)c3)n2c1,-,0,-,?
CC1(C)[C@H]2CC[C@@H](CNC(=O)c3ccc(Cl)cc3)[C@@H]1C2,0,?,0,40µM
COc1ccc(-c2noc(CCCC(=O)N3CCCn4nc(-c5ccc(F)cc5)cc4C3)n2)cc1OC,-,31.6µM,-,?
COc1ccccc1-n1c(=O)c(C(=O)NCC(F)F)nc2cccnc21,-,0,-,0
O=C1N(c2ccccc2)c2ccccc2C12CCN(CC1CC1)C2 (configuration not stated),-,0,-,?
c1ccc(-c2cc3c(cn2)NCCN(Cc2ccccn2)C3)cc1,0,?,0,0
Cc1noc(-c2ccc3c(c2)OCO3)c1C(=O)NCc1cc(F)cc(F)c1,0,32µM,0,?
O=C(NCc1ccccc1F)c1ccc2nc(-c3cccnc3Cl)oc2c1,-,100µM,-,?
O=C(NC1CCCCC1)c1cc(-c2ccc(F)cc2)c2nncn2n1,-,0,-,?
CCC(=O)N1CCc2c(C(=O)NCc3ccccc3F)cccc21,0,0,0,?
CCCNC(=O)N1CCC(Cc2noc(C3CCOCC3)n2)C1 (configuration not stated),-,0,-,0
Cc1ccc(NC(=O)c2cc(-c3ccc[nH]3)n[nH]2)cc1C,7.9µM,0,0,0
O=C(c1nc(-c2ccc(Cl)cc2Cl)c2ccccn12)N1CCN(c2ncccn2)CC1,-,40µM,-,?
COc1ccc(-c2cc(C[C@H]3CNCC[C@H]3CC(=O)NC(C)C)no2)cc1,0,0,0,0
Cc1ccc2nc(C3CCCN(CC4CCCC4)C3)[nH]c(=O)c2c1 (configuration not stated),0,70.8µM!,0,?
O=c1n(-c2ccncc2)nc2n1CCN(Cc1cccc3ccccc13)C2,0,45µM,?,?
O=[S+]1([O-])NCC2(CCN(Cc3ccccc3C(F)(F)F)CC2)Nc2ccccc21,0,?,0,0
CCCC(=O)Nc1cc(-c2cccnc2)nn1-c1ccccc1,-,0,-,0
O=c1n(-c2ccc([N+](=O)[O-])cc2)nc2n1CCN(CC1CC1)C2,?,35µM,?,?
Cc1nn(-c2ccc(F)cc2)c(C)c1[C@@H]1C=C[C@@H](NCc2ccc(C(C)C)cc2)C1,0,11µM,?,10µM
O=C(c1ccccc1)N1CCCC2(CNc3ncccc3[S+](=O)([O-])N2)C1 (configuration not stated),-,0,-,0
SMILES,FLuc inh,HEK293 tox,hNpr1 antagonist,3T3 cytotox
O=C(NCc1ccccc1)c1cnc2n1CCN(CCCc1ccccc1)CC2,0,?,0,25µM
CCOc1cccc(CN2CCCC3(Cc4ccccc4CNC3=O)C2)c1 (configuration not stated),-,0,-,0
CC(Cc1ccncc1)Nc1nccc(-c2cnn(-c3ccccc3)c2)n1 (configuration not stated),?,39.8µM,0,?
CC[C@H]1CN(C(=O)c2ccc(F)cc2)CC[C@H]1CC(=O)NCc1cccs1,0,0,0,?
O=C(c1ccccc1OC1CCN(Cc2ccc(-n3cccn3)cc2)CC1)N1CCCCC1,0,?,0,0
CCOc1ccc(CN2CC(Oc3ccccc3C(=O)NCc3ccccc3)C2)cc1,-,20µM,-,?
Cc1nnc(CN2CCOc3c(O)cc(-c4ccccc4C)cc3C2)s1,0,?,0,?
COc1ccccc1-c1cnc2n[nH]c(-c3ccc(F)cc3C)c2n1,0,?,?,?
